Measurements as given in the supplement of paper PMC12636033.
± gives the standard deviation of the averaged measurements. The full ranking holds about 33,000 sequences; the median of “E-score (rank enrichment, -0.5 to 0.5)” is about -0.0028, and the highest 2% start at about 0.23. Only a selection was taken, and the highest values are over-represented in it overall.

Tested on: 2Sb-muMax20 (muMax20 with two 1,3-bis(methyl)benzene Cys staples, A13C/A17C and Q88C/A92C, C-terminal Lys)
Test: PBM 8-mer E-score (E-score (rank enrichment, -0.5 to 0.5)); higher = stronger preferential binding
Procedure: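 Protein binding microarray (universal PBM chip covering all 10-mers in fixed probe flanks) with chemically synthesized human Max(13-93) bHLH-LZ analogs (not full-length Max) bearing noncanonical residues (hArg, Tha, Aib, Nle at 65) and aromatic Cys staples. Read-out per 8-mer (and its reverse complement): E-score (rank-based enrichment, -0.5 to 0.5) and Z-score of median probe intensity.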

| Sequence | PBM 8-mer E-score |
| --- | --- |
| GAGTCAGA | -0.0579 ± 0.039 |
| ACCGCCGG | -0.212 ± 0.076 |
| CGGTGTAA | -0.0426 ± 0.082 |
| CTTAGTAC | 0.0932 ± 0.025 |
| GGGCAGAC | -0.0224 ± 0.074 |
| ACCGTAGC | -0.0428 ± 0.011 |
| CTGGTCCC | -0.186 ± 0.015 |
| GTTTACGA | 0.233 ± 0.0029 |
| ACCCCTTC | 0.328 ± 0.018 |
| GCAACACC | 0.0523 ± 0.023 |
| ACAAAACG | 0.262 ± 0.006 |
| GGGATCCA | -0.0748 ± 0.046 |
| AATATCGT | 0.091 ± 0.0052 |
| CTGTTTTA | 0.24 ± 0.013 |
| ACTTCACA | 0.0282 ± 0.023 |
| AACTGTCG | -0.138 ± 0.016 |
| AATCATGA | 0.136 ± 0.035 |
| CATTATGG | 0.0682 ± 0.009 |
| ACATACCC | -0.0475 ± 0.056 |
| AACCCTCC | -0.0982 ± 0.073 |
| ATGAGGGA | 0.191 ± 0.062 |
| CACGAATC | -0.015 ± 0.029 |
| AAACGTTT | 0.171 ± 0.011 |
| ACAGCAAG | 0.24 ± 0.03 |
| GGTTTGTA | 0.0375 ± 0.026 |
| ATTGCATA | 0.228 ± 0.028 |

| Sequence | PBM 8-mer E-score |
| --- | --- |
| ACTAATAT | 0.0629 ± 0.074 |
| ACAATAAC | 0.18 ± 0.04 |
| ATATGGCG | 0.123 ± 0.007 |
| GCATACAA | 0.119 ± 0.0048 |
| GGGAATGA | 0.322 ± 0.017 |
| ATGGGGTC | 0.0475 ± 0.043 |
| GAAGTTGC | -0.202 ± 0.021 |
| GACTGCCA | -0.0667 ± 0.023 |
| CGGTACCC | -0.133 ± 0.015 |
| CAATGCAA | 0.0811 ± 0.012 |
| AATGCGCT | 0.0765 ± 0.063 |
| TATACAAA | 0.176 ± 0.037 |
| AGATTGCA | -0.04038 ± 0.00028 |
| CACGTGCG | 0.39 ± 0.022 |
| GATTAAGA | 0.129 ± 0.0066 |
| CCTCCCGA | -0.19 ± 0.041 |
| ACTTGCGG | -0.169 ± 0.047 |
| GTCCATTA | 0.107 ± 0.015 |
| CCCCCCAC | -0.238 ± 0.085 |
| AATGTACG | 0.115 ± 0.053 |
| GAACACCC | -0.145 ± 0.022 |
| AAAGGGGA | 0.101 ± 0.002 |
| GGAGGACA | -0.0957 ± 0.0057 |
| ATGCCGGG | -0.256 ± 0.0027 |
| TGACACAA | 0.239 ± 0.0028 |
| ATTTGTTG | 0.232 ± 0.0078 |

| Sequence | PBM 8-mer E-score |
| --- | --- |
| AGGGTTCC | -0.294 ± 0.015 |
| ATAACTTC | 0.1632 ± 0.00065 |
| ATTACAGC | 0.0657 ± 0.05 |
| AAACCCCA | 0.232 ± 0.033 |
| ATGTAAGA | 0.104 ± 0.011 |
| GCGCGGGA | -0.038 ± 0.036 |
| AATGTGGG | 0.248 ± 0.054 |
| GTTAAATA | 0.23 ± 0.023 |
| ATGGGGAG | 0.252 ± 0.011 |
| ATTTTGTA | 0.271 ± 0.013 |
| GATTGCCC | -0.0998 ± 0.019 |
| ACCTGCCC | -0.236 ± 0.049 |
| AAGCACAC | 0.0724 ± 0.00084 |
| AGGAAGGC | -0.0526 ± 0.077 |
| ATGCACTG | 0.062 ± 9.2e-05 |
| AAACGACG | 0.0001 ± 0.01 |
| GTATTGAA | 0.0851 ± 0.057 |
| ATGTATTA | 0.216 ± 0.018 |
| CGAACCGA | -0.228 ± 0.013 |
| ATATTCAT | 0.238 ± 0.022 |
| CATATGGG | 0.252 ± 0.056 |
| ATTCTGCG | -0.00613 ± 0.071 |
| ACGGACTG | -0.167 ± 0.011 |
| CTTGCTGA | -0.0397 ± 0.039 |
| AAAAAAAG | 0.126 ± 0.056 |
| AAGATGCT | 0.0039 ± 0.035 |

| Sequence | PBM 8-mer E-score |
| --- | --- |
| ATAACATG | 0.192 ± 0.035 |
| CGCAAACG | -0.0619 ± 0.011 |
| ATTTTAGA | 0.0196 ± 0.021 |
| AAATACAA | 0.0975 ± 0.074 |
| ACCACGCA | -0.0882 ± 0.019 |
| AAGGTATT | 0.0792 ± 0.027 |
| CTTAGCTA | -0.0391 ± 0.023 |
| ACATATAC | 0.137 ± 0.0056 |
| CCCATAAC | 0.128 ± 0.0013 |
| AAACTTCA | 0.0459 ± 0.067 |
| CGTATACG | 0.341 ± 0.027 |
| ACGATCTG | -0.0575 ± 0.048 |
| AAAGCAAG | 0.167 ± 0.024 |
| ATCATGAT | 0.267 ± 0.045 |
| CACACTAG | 0.0294 ± 0.013 |
| ATATGCCA | 0.305 ± 0.06 |
| ACTTAAGA | 0.00227 ± 0.079 |
| AACGACAT | 0.126 ± 0.076 |
| CGTATACC | -0.123 ± 0.0037 |
| ATATGAAT | 0.269 ± 0.0035 |
| ATCGACGC | 0.0538 ± 0.027 |
| AGTCATTG | 0.264 ± 0.034 |
| AAATTGGG | 0.211 ± 0.011 |
| ACTATAGT | 0.299 ± 0.039 |
| ACTCTTTC | 0.0291 ± 0.035 |
| AAAACCCA | 0.145 ± 0.034 |

| Sequence | PBM 8-mer E-score |
| --- | --- |
| AGATAACC | 0.0753 ± 0.022 |
| ACGTGGTG | 0.316 ± 0.034 |
| ACTTTATC | 0.00955 ± 0.014 |
| ACGTGGGA | 0.203 ± 0.044 |
| GTGGGGGA | 0.0894 ± 0.033 |
| CGTCTCCA | -0.0564 ± 0.02 |
| GAGCCCAA | 0.238 ± 0.016 |
| TACCCCAA | 0.29 ± 0.036 |
| CTTGGGAA | -0.0626 ± 0.05 |
| AACCCCCA | -0.318 ± 0.021 |
| AGGGTCTC | -0.0134 ± 0.094 |
| ATCCCCAC | 0.301 ± 0.04 |
| CACTATAA | -0.0514 ± 0.028 |
| CCGATCGG | -0.289 ± 0.039 |
| AGGTAAAT | 0.0873 ± 0.074 |
| ACACCCTC | 0.0661 ± 0.073 |
| TCGCCCCA | 0.24 ± 0.018 |
| ATTAAGTA | 0.236 ± 0.026 |
| ACATATAT | 0.255 ± 0.024 |
| ATATAAAA | 0.186 ± 0.049 |
| ATAAAAGC | 0.113 ± 0.0099 |
| CAATGGTA | 0.0764 ± 0.11 |
| AGGACAGG | -0.1548 ± 0.00025 |
| AACGTGGA | 0.0893 ± 0.031 |
| CCATATCA | 0.076 ± 0.055 |
| GGTTTATA | 0.047 ± 0.079 |

| Sequence | PBM 8-mer E-score |
| --- | --- |
| GCATGCGC | 0.112 ± 0.049 |
| ATGGTTAC | -0.0452 ± 0.019 |
| ACGTGGCC | -0.0906 ± 0.018 |
| AACGTATA | 0.251 ± 0.032 |
| CACCCCCA | -0.148 ± 0.025 |
| GTAATTTA | 0.0825 ± 0.086 |
| ATGATACA | 0.255 ± 0.0028 |
| CTACAAAA | 0.0645 ± 0.037 |
| CCGATAGG | -0.0782 ± 0.013 |
| ATATCATG | 0.178 ± 0.016 |
| GGCTAGCA | 0.0623 ± 0.01 |
| CAACACCG | -0.202 ± 0.036 |
| ATATTACA | 0.173 ± 0.13 |
| CATATGCG | 0.192 ± 0.0076 |
| AGTCATTA | 0.0586 ± 0.056 |
| GCTACTAA | 0.082 ± 0.075 |
| CTATCCTC | -0.015 ± 0.015 |
| ACGTATGA | 0.127 ± 0.02 |
| CAGAGGCG | -0.0537 ± 0.004 |
| CCGCCCCG | 0.287 ± 0.1 |
| AATAAACA | 0.195 ± 0.025 |
| GCGTGCAC | 0.164 ± 0.039 |
| ACTAGTAA | 0.231 ± 0.036 |
| ATGTGTAC | 0.107 ± 0.014 |
| AATTGGGC | 0.1581 ± 0.00092 |
| ATTGGGCC | -0.04 ± 0.093 |

| Sequence | PBM 8-mer E-score |
| --- | --- |
| CTAATAGA | 0.12 ± 0.054 |
| ACAAAATC | 0.0704 ± 0.00074 |
| ATTAATAA | 0.177 ± 0.038 |
| ACATCATC | 0.0415 ± 0.031 |
| AGGGGGTG | -0.116 ± 0.099 |
| GGCTCCGA | -0.22 ± 0.014 |
| TCCTGGCA | -0.0907 ± 0.03 |
| AATGCAAA | 0.247 ± 0.034 |
| AGTATTAT | -0.0141 ± 0.036 |
| TCACGAGA | -0.0563 ± 0.015 |
| ACCGTCCG | -0.254 ± 0.034 |
| GTCTTCTA | 0.00543 ± 0.00074 |
| CACATACG | 0.0173 ± 0.041 |
| CAAGAGTC | -0.073 ± 0.074 |
| GTAAAGTA | 0.262 ± 0.032 |
| ATTAATTC | 0.105 ± 0.042 |
| AACCTTGT | -0.108 ± 0.054 |
| AAATAGTA | 0.175 ± 0.0028 |
| ATGAAATC | 0.137 ± 0.039 |
| TATCATAA | 0.181 ± 0.012 |
